# From the supplement of paper PMC6555819
# Tested on: PXR homodimer (NR concentration 270 nM)
# Assay: PBM binding z-score (relative to random genomic background probes); higher = stronger binding; sequences stand for … in GC…GCGATTGACAGCGTAGAATGAAGG
# Outline: (§1)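 Binding z-scores take random background probes as their reference. They come from custom Agilent 4×180K protein-binding microarrays incubated 1 h with ligand-free nuclear receptor dimers, with antibodies against each partner (one per run) detecting binding. Scanned fluorescence was regression-normalized.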
row,Sequence,PBM binding z-score
1,ATTCGGAGGACAAAGGTCAGAGCTACGCCAGTGA,0.477
2,GGAACGAGGGCAAGTTGATGGCAGAGTTTGATGG,0.748
3,AGTCAAAGTTCACTAGGTCACGTAAGATTCAGCT,3.91
4,TCTTGTAGATCAGGAGGTTAAGAAAGCTGGCCAA,-0.154
5,TAGCCTAGGTCAGATCGGTCCAGTATACGCTATA,-0.919
6,ATCTCTAGGTAACCAAGTTCAGGGAATGCCGAAC,1.49
7,TCGAGTAGGTTAGGGGCGTTCAGAATGGCGTCGA,0.0132
8,TCATATAGGTAAACAGGGGAAAGTCCGTAAGTTA,0.414
9,ACTATTAGTTGAGACGAGGGCAACCTATAGGTTG,0.585
10,CCTACTGGGCCATCAGGCCATTGATATCAACGTT,-0.336
11,TCTCGGAGCACACGAAGGTCAGAGCTTTCCAGAG,-1.04
12,ATCTCTAGGTAACCAAGTTCAATGAATGCCGAAC,3.6
13,TGGATGAGGTTAAAGATCAGGGAACGTGGCGTCG,1.07
14,CTCGAAAGGTCGGTTGAGGTGCGTATACGGATAA,0.0676
15,ATCGAAAGGTCGAGCTGAGTATAGAGAAAGGGAA,-0.467
16,ACAGACATGTGAGTGAAGGTAACTCAGCTGGACG,-0.383
17,CAAACTAGGTCACGGAAGGTCAAAGTCGAATGAC,2.28
18,TAGCATAGGTCATTGGGCCAGTATAGTACGCATC,-0.00464
19,AGTCAAAGTTCATCTAGGTAACGTATGATATGCT,7.63
20,AGAATGAGGTTAAGATGAGGGAAACAGAATACAT,0.581

row,Sequence,PBM binding z-score
1,CCTCCAAGGTCAATGCTAGGTCAGTGAAAGCATT,1.09
2,TCGAGTAGGTTAGGGGCAGTCAGAATGGCGTCGA,0.227
3,ATCGAAAGGTCGACGAGGTGTGTATACACCGTTT,-0.171
4,CCTACTGGGCCATTCAGAGGTCTTTGATCATATG,0.0887
5,ATCGAAACGTCGAGGTGAGTATAGAGAAAGGGAA,-0.0991
6,CCCAGCAGGCCAGGGTCACTCAAGCATTTCGCTT,-0.562
7,CTTCCAAGGTCAATGCTAGGTCAGTGAAAGCATT,1.63
8,GGTACGAGGGCATTCGAGTTGATAGCATGGCGAT,1.73
9,TGTCAAAGTTCAAAGGTAACGTACGTATCCACAC,3
10,GGAACGAGAGCAAAGTTGATAGCATCTGTCGACG,-0.418
11,GCTATTAGTTGAAAGGGCAACCAAATGATTCTCG,0.104
12,ATATGTAGGTTACAACCGGGTCATTCAGGCTATG,1.71
13,TCTTGTAGATCAACAGGGGGTTAAGAAAGATCGA,0.467
14,CCTACTGGGCCAAAAAGCTCATTGATGCCGATAA,-0.417
15,AGTCAAAGTTCAGGACGAGTTAACGTAAAGCACG,1.43
16,TGAATGAGGTTAAAGATTAGGGAACGTGGCGTCG,0.337
17,CAAACTAGGTCCCGAAAGGTCAAAGTCGAATGAC,1.52
18,CCAAGTTGGTCAGGAGGTCACACACCGGATATGA,0.876
19,AGTCAAAGTTCAGGACGATGTAACGTAAAGCACG,1.24
20,GCAACGAGGGCAAAGTTGATAGCATCTGTCGACG,-0.438

# Tested on: RARa:RXR (NR concentration 270 nM, RXRa partner concentration 90 nM)
# Assay: as above
# Outline: as §1
row,Sequence,PBM binding z-score
1,ATTCGGAGGACAAAGGTCAGAGCTACGCCAGTGA,4.9
2,GGAACGAGGGCAAGTTGATGGCAGAGTTTGATGG,0.523
3,AGTCAAAGTTCACTAGGTCACGTAAGATTCAGCT,5.75
4,TCTTGTAGATCAGGAGGTTAAGAAAGCTGGCCAA,0.854
5,TAGCCTAGGTCAGATCGGTCCAGTATACGCTATA,0.948
6,ATCTCTAGGTAACCAAGTTCAGGGAATGCCGAAC,0.735
7,TCGAGTAGGTTAGGGGCGTTCAGAATGGCGTCGA,0.223
8,TCATATAGGTAAACAGGGGAAAGTCCGTAAGTTA,1.21
9,ACTATTAGTTGAGACGAGGGCAACCTATAGGTTG,1.09
10,CCTACTGGGCCATCAGGCCATTGATATCAACGTT,-0.428
11,TCTCGGAGCACACGAAGGTCAGAGCTTTCCAGAG,1.49
12,ATCTCTAGGTAACCAAGTTCAATGAATGCCGAAC,1.33
13,TGGATGAGGTTAAAGATCAGGGAACGTGGCGTCG,3.96
14,CTCGAAAGGTCGGTTGAGGTGCGTATACGGATAA,1.44
15,ATCGAAAGGTCGAGCTGAGTATAGAGAAAGGGAA,2.89
16,ACAGACATGTGAGTGAAGGTAACTCAGCTGGACG,-0.531
17,CAAACTAGGTCACGGAAGGTCAAAGTCGAATGAC,6.84
18,TAGCATAGGTCATTGGGCCAGTATAGTACGCATC,3.16
19,AGTCAAAGTTCATCTAGGTAACGTATGATATGCT,3.93
20,AGAATGAGGTTAAGATGAGGGAAACAGAATACAT,2.22

row,Sequence,PBM binding z-score
1,CCTCCAAGGTCAATGCTAGGTCAGTGAAAGCATT,5.43
2,TCGAGTAGGTTAGGGGCAGTCAGAATGGCGTCGA,0.265
3,ATCGAAAGGTCGACGAGGTGTGTATACACCGTTT,2.91
4,CCTACTGGGCCATTCAGAGGTCTTTGATCATATG,-0.471
5,ATCGAAACGTCGAGGTGAGTATAGAGAAAGGGAA,0.0247
6,CCCAGCAGGCCAGGGTCACTCAAGCATTTCGCTT,3.22
7,CTTCCAAGGTCAATGCTAGGTCAGTGAAAGCATT,6.06
8,GGTACGAGGGCATTCGAGTTGATAGCATGGCGAT,0.568
9,TGTCAAAGTTCAAAGGTAACGTACGTATCCACAC,6.3
10,GGAACGAGAGCAAAGTTGATAGCATCTGTCGACG,-0.331
11,GCTATTAGTTGAAAGGGCAACCAAATGATTCTCG,1.48
12,ATATGTAGGTTACAACCGGGTCATTCAGGCTATG,3.96
13,TCTTGTAGATCAACAGGGGGTTAAGAAAGATCGA,2.42
14,CCTACTGGGCCAAAAAGCTCATTGATGCCGATAA,-1.01
15,AGTCAAAGTTCAGGACGAGTTAACGTAAAGCACG,2.4
16,TGAATGAGGTTAAAGATTAGGGAACGTGGCGTCG,1.98
17,CAAACTAGGTCCCGAAAGGTCAAAGTCGAATGAC,6.01
18,CCAAGTTGGTCAGGAGGTCACACACCGGATATGA,4.41
19,AGTCAAAGTTCAGGACGATGTAACGTAAAGCACG,1.78
20,GCAACGAGGGCAAAGTTGATAGCATCTGTCGACG,1.53
